Screens from PubChem BioAssay.
HCMV antiviral – inhibitors of human cytomegalovirus; HFF cells, HCMV-luciferase reporter, 72 h; stronger effect = lower value; activity change, negative = inhibition, % at 57.5 µM; 410,000 tested, 4.5% active; in the data active = activity change below about -60%; inconclusive = no clear call, values can overlap the other calls; inactive = above about -39%
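Cell-based, HFFs, 1000 cells/well, 16 h 37C; cpds in DMSO + HCMV-luc, MOI 1 PFU/cell; 72 h 37C; OneGlo luminescence after 5 min RT; norm. to buffer vs Salinomycin 10uM.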
Lassa entry inh – blocks Lassa virus binding to or entry into cells | Potency, µM (highest dose often 37.9 µM), for the others: at the top dose activity change, negative = inhibition, usual class: inhibitors | 300,000 tested, 1.2% active | Lassa virus pseudotype entry inhibition, cell reporter; calls by dose curve; tested in HEK293 cells; note: potency is the fitted concentration of half-maximal effect; nearly all actives have a fitted effect of over 50% in size
Vaccinia mCherry – inhibitors of vaccinia virus infection (mCherry reporter signal). Vaccinia virus mCherry reporter infection, fluorescence. Potency, µM (top dose mostly 36.5 µM), inactives show top-dose activity change, negative = inhibition, most hits filed as inhibitors. 310,000 tested, 0.63% active. AID 720579; calls by dose curve; tested in A549 cells; note: potency is the fitted concentration of half-maximal effect; nearly all actives have a fitted effect of over 35% in size
HCV inhibitor – blocks hepatitis C virus | Huh7.5.1 HCVcc-Cre infection, luciferase reporter, 44 h | Potency, µM (top dose mostly 41.8 µM), inactives show at the highest dose activity change, negative = inhibition, actives largely listed as inhibitors | 340,000 tested, 3.4% active | AID 651820; active = well fitted inhibition curve with a large enough effect; inconclusive = small, poorly fitted or top-dose-only effect, or another doubt; inactive = no such curve, though single readings can be large or run the other way; note: potency is the fitted concentration of half-maximal effect
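Whole-lifecycle infectious HCVcc-Cre system; cells 1,000/well, compound then virus (~0.5 moi) added 4 h after plating, 44 h culture. Luciferase read 15 sec following 15 min substrate incubation, room temp.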
MARV entry inh – blocks Marburg virus binding to or entry into cells | Marburg virus pseudotyped entry inhibition, cell reporter | Potency, µM (doses to about 37.8 µM), for the others: top-dose activity change, negative = inhibition, most hits filed as inhibitors | 300,000 tested, 1.8% active | AID 540276; calls by dose curve; tested in HEK293 cells; note: potency is the fitted concentration of half-maximal effect
VACV Venus inh – inhibitors of vaccinia virus (Venus reporter); Vaccinia virus Venus reporter expression, fluorescence; Potency, µM (series often up to 36.5 µM), for the others: at the highest dose activity change, negative = inhibition, usual class: inhibitors; AID 720580; 330,000 tested, 0.46% active; calls by dose curve; tested in A549 cells; note: potency is the fitted concentration of half-maximal effect; nearly all actives have a fitted effect of over 30% in size
* hit, by the source's call; i = inactive; u = inconclusive; x = no result shown; [ ] = dose if it differs, or a comment. Sampled rows, rich in hits. Any-hit rate of the full collection: about 7.8%. % is set by controls: 0 for no effect and ±100 for the full control effect.

SMILES	HCMV antiviral	Lassa entry inh	Vaccinia mCherry	HCV inhibitor	MARV entry inh	VACV Venus inh
O=C(NN=C1CCCC1)c1[nH]c2ccc(Cl)cc2c1-c1ccccc1	-92*	u	-27%	1%	u	-25%
CCc1nn2c(=O)cc(COC(=O)c3cccc(NC(=O)CCc4ccccc4)c3)nc2s1	6	-18%[46.1 µM]	-6%	x	x	-20%
COc1cccc2c1OCC(C(=O)O)C2 (configuration not stated)	-2	-4%	-5%	-4%	u	-3%
COc1ccc2ccccc2c1/C=N/NC(=O)c1cccc(Br)c1	-67*	-11%	-26%	u	0%	-6%
O=C(Cc1ccccc1)N1CCc2[nH]nc(-c3ccccc3)c2C1	-9	11µM*	-28%	-8%	u	-21%
Oc1ccc(Nc2nc(-c3ccc(O)cc3)cs2)cc1	12	u	x	10µM*	-17%	x
COc1ccc(C(C(=O)NC(C)(C)C)N(Cc2ccccc2)C(=O)CCC(=O)Nc2cc(C)on2)cc1 (configuration not stated)	-64*	x	x	-14%	x	x
CC(C)COc1ccc(C(=O)NC(CC(C)C)C(=O)O)cc1 (configuration not stated)	-6	4%	-8%	24%	27%	1%
CCN1CCN(C(=O)c2cc(COc3ccc4ncccc4c3)on2)CC1	-82*	x	i	11µM*	-19%[46.1 µM]	-18%
CC(C)(C)C(=O)OCOC(=O)[C@@H]1N2C(=O)[C@@H](N=CN3CCCCCC3)[C@H]2SC1(C)C	22	x	-3%	0.5µM*	x	-21%
COc1cccc(CNC(=O)CCc2nnc3n(CC(C)C)c(=O)c4ccccc4n23)c1	u	x	u	x	1%[46.1 µM]	-18%
CCOc1cc(CNCc2ccncc2)cc(Br)c1OCc1ccccc1F	-70*	u	-1%[1.46 µM]	7.9µM*	u	u
COc1ccc(-c2noc(-c3ccc(NC4CCCCC4)c([N+](=O)[O-])c3)n2)cc1	5	19%[46.1 µM]	2%	x	-9%[46.1 µM]	-2%
Cc1cc(N2CCN(c3ccc(C(F)(F)F)cc3[N+](=O)[O-])CC2)c2ccccc2n1	-29	x	x	10µM*	x	x
COc1ccc(/C=C/c2nc(C#N)c(NC3CCCCC3)o2)cc1OC	-2	-26%[46.1 µM]	-16%	x	-4%[46.1 µM]	-17%
COc1ccc(N2CC(NC(=O)COc3ccc4ccccc4c3)CC2=O)cc1 (configuration not stated)	13	-16%[46.1 µM]	-16%	x	x	-15%
COc1ccc(C2=CC(c3c(C)nn(-c4ccccc4)c3Cl)n3nnnc3N2)cc1OC (configuration not stated)	u	u	x	11µM*	u	u
CN(C)CCC(=O)N1c2ccccc2Sc2ccc(C(F)(F)F)cc21	-5	x	x	u	x	x
Cc1nn(Cc2ccc(C(=O)NN)o2)c(C)c1Cl	22	x	x	13µM*	x	x
CCCCNC(=O)C1=C(N)C(C(=O)Nc2ccc(C)c(S(=O)(=O)N3CCCCC3)c2)SC1=Nc1ccc(C)cc1C (configuration not stated)	-9	-25%	i	27%	13µM*	-11%
COc1cc(S(=O)(=O)N2CCN(C(=O)c3ccco3)CC2)ccc1Cl	3	x	x	9%	x	x
O=C(CN1C(=O)S/C(=C\c2ccc(F)cc2)C1=O)Nc1cccc(S(=O)(=O)NCc2ccco2)c1	-98*	-27%	-27%	-15%	6%[46.1 µM]	-18%
O=C(OCC(=O)N1CCCCCC1)c1ccc[nH]c1=O	-60*	x	x	20%	x	x
COC(=O)c1ccc2c(=O)n(CCCCCC(=O)N3CCN(c4cc(C)ccc4C)CC3)c(=O)[nH]c2c1	75	u	i	x	x	-12%
Cc1ccccc1CNC(=O)C1CCCN(c2nnc(C)c3c(C)n(-c4ccccc4)nc23)C1 (configuration not stated)	-101*	x	x	11%	x	x
SMILES	HCMV antiviral	Lassa entry inh	Vaccinia mCherry	HCV inhibitor	MARV entry inh	VACV Venus inh
Cc1nc2ccccn2c1C(=O)/C=C/c1cccc([N+](=O)[O-])c1	-101*	x	x	13%	x	x
Cc1ccc(-n2ncc3c(N4CCCC4)ncnc32)c(C)c1	74	1%	x	6%	8%	x
O=C(c1ccccc1)c1ccc(NCCCn2ccnc2)c([N+](=O)[O-])c1	u	u	-10%	35µM*	u	-18%
CN(C(=O)c1cccc(NC(=O)c2cccs2)c1)c1ccccc1	u	2%	-4%	4%	-28%	-19%
C=CC[C@@H]1C=C[C@H](ON=C2c3cc(OC)ccc3O[C@H](c3cccc(OC)c3)[C@@H]2O)[C@H](CO)O1	x	x	x	x	-5%[14.2 µM]	x
CC1=CC[C@@H](COc2ccccc2)O[C@@]2(C1)C(=O)Nc1cccc(Br)c12	x	u	x	x	4%[14.2 µM]	x
CC(C)N(Cc1nccn1C)C(=O)c1cc(COc2ccc3ncccc3c2)on1	-71*	u	u	u	-22%[46.1 µM]	-13%
CCOc1ccc(S(=O)(=O)N(CC(=O)NCc2ccccc2OC)c2ccccc2)cc1	-62*	u	u	x	u	u
